# Laboratory results from PubChem BioAssay AID651636 (Sanford-Burnham Center for Chemical Genomics, 2012).
# The whole screen tested about 360,000 compounds, of which about 3,000 (0.83%) were called active. Only a selection was taken, and actives are over-represented in it overall. A number with no mark means an inactive call. Cut-off read from the data, not from the text of the source: active = inhibition above about 38%; inactive = the rest.
# Target: G-protein coupled receptor 183 (Homo sapiens) (UniProt P32249)
# Sequence (P32249 whole entry, looked up, the tested form may be a part): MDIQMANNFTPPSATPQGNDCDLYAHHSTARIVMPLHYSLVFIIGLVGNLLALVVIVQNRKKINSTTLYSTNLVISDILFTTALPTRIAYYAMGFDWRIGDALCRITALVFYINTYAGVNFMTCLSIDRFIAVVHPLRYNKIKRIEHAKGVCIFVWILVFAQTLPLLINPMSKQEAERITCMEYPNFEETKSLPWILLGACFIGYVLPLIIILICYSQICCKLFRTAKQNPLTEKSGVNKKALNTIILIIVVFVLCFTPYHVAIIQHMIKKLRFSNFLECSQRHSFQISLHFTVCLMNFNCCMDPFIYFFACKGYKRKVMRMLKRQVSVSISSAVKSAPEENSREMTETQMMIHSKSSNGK
# Experiment: blockers of oxysterol-driven EBI2 arrestin signaling – cell-based, luminescence, 7a,25-OHC stimulation, uHTS, primary screen (AID 651636);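 note: enzyme fragment complementation signal reports receptor beta-arrestin coupling in cells; 0% = agonist plus DMSO wells and 100% = wells without agonist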
# Settings: EBI2 beta-arrestin recruitment, 7a,25-OHC stimulated, at 5 µM, active compounds read high
row,Compound,inhibition
1,O=C(NCc1ccc(F)cc1)c1cc(C2CCCCN2C(=O)C2CCCCC2)on1 (stereo not drawn),13.6%
2,O=C(c1ccc(Cl)nc1)N1CCN(S(=O)(=O)c2ccc3c(c2)OCCO3)CC1,17.6%
3,N#CCCCn1c(O)c(N=NC(=O)C(O)c2ccccc2)c2ccccc21 (stereo not drawn),10.8%
4,O=C(NCc1ccc(Cl)cc1)C1CCN(S(=O)(=O)c2cccs2)CC1,53% (active)
5,Cc1cc(Cl)c2oc(C(=O)N(C)C(C)c3ccccn3)c(C)c2c1 (stereo not drawn),4.48%
6,CCN(CC(=O)NCc1cccs1)C(=O)/C=C/c1ccc(C)cc1,92% (active)
7,COc1ccc(-c2nnn(Cc3nc(N)nc(N4CCCCC4)n3)n2)cc1,5.05%
8,Cc1cc(OCCOc2cccc3cccnc23)c(C)cc1Cl,46.6% (active)
9,COc1cc(/C=C(/NC(=O)c2ccccc2)C(=O)Nc2cccc(O)c2)c([N+](=O)[O-])cc1OC,5.05%
10,O=C(c1cc2ccccc2s1)N1CCN(c2ccccn2)CC1,60.8% (active)
11,Cc1c(C)c2ccc(OCC(=O)N3CCN(c4cccc(Cl)c4)CC3)cc2oc1=O,11.5%
12,Cn1nnnc1SCC(=O)N1CCN(C(c2ccccc2)c2ccccc2)CC1,36.1%
13,CSCCC(c1nnnn1Cc1ccccc1)N1CCN(C/C=C/c2ccccc2)CC1 (stereo not drawn),19.1%
14,O=C(NNC(=O)c1cnccc1C(F)(F)F)c1ccc(Cl)cc1,-6.52%
15,O=C(c1ccc(CS(=O)(=O)c2ccccc2)o1)N1CCN(c2ccccc2)CC1,-5.95%
16,COC(=O)CC(=O)N1CCN(c2ccc(Cl)c(Cl)c2)CC1,-5.75%
17,CCOc1ccc(CCN2C(=S)N([C@@H](CC(C)C)CN3CCC[C@@H]3CN3C(=S)NC[C@@H]3Cc3ccc(O)cc3)C[C@@H]2Cc2ccc(O)cc2)cc1,51.8% (active)
18,Cc1cccc(NC(=O)CN2CCCN(S(=O)(=O)c3ccc(Br)s3)CC2)c1,3.9%
19,Cc1nc2ccc(C(=O)N3CCSCC3)cc2s1,-12.2%
20,COc1ccc(N2CCN(C(c3cc4ccc(C)cc4[nH]c3=O)c3nnnn3C3CCCC3)CC2)cc1 (stereo not drawn),2.46%

row,Compound,inhibition
1,CN(C)C(=O)c1cccc(-c2cnc3c(NC=O)cc(-c4ccc(F)cc4)cn23)c1,8.37%
2,C/C(=N/NC(=O)CN1CCN(S(=O)(=O)c2ccc(Br)cc2)CC1)c1ccncc1,6.8%
3,O=C(NCc1ccc(Cl)cc1)c1cc(=O)nc2sc(-c3ccccc3)nn12,49.6% (active)
4,O=C(CSc1nnnn1C1CCCC1)Nc1ccc2c(c1)OCCO2,0.834%
5,CO/N=C(/CS(=O)(=O)c1ccc(Br)cc1)c1ccc(OC)cc1,2.11%
6,O=C(/C=C/c1ccc(OCc2c(F)cccc2Cl)cc1)N1CCOCC1,7.94%
7,CCOC(=O)[C@]12CCCC=C1N(CCC1=CCCCC1)C(=O)[C@H](CC(=O)N1CCN(C(=O)c3ccco3)CC1)C2,-0.759%
8,CCCc1cc(=O)[nH]c(SCC(=O)N2CCN(S(=O)(=O)c3ccc(C)cc3C)CC2)n1,-2.8%
9,O=S(=O)(c1ccc(Sc2nnc3ccccn23)nc1)N1CCOCC1,-9.4%
10,Cc1ccc(S(=O)(=O)NCCNC(C)c2ccc(Br)cc2)cc1 (stereo not drawn),43.7% (active)
11,COc1ccc(OCC(=O)N2CCN(C(=O)c3cccs3)CC2)cc1,49.9% (active)
12,Cc1cccc(N2CCN(C(=O)c3cc4c(=O)[nH]c5ccccc5c4n3C)CC2)c1C,88.2% (active)
13,CC(=O)c1ccc(S(=O)(=O)N2CCN(c3nc4c(C)c(C)ccc4cc3C#N)CC2)cc1,15.8%
14,COc1ccc(OCC(=O)N2CCN(C(=O)COc3ccccc3)CC2)cc1,50.8% (active)
15,Cc1cc(S(=O)(=O)N2CCOCC2)ccc1OCC(=O)N1CCOCC1,-8.03%
16,CCOC(=O)C1(O)CC(C)=NN1C(=O)c1cccc(Br)c1 (stereo not drawn),-21.3%
17,COc1ccc(S(=O)(=O)N(CC(=O)NCc2ccco2)c2ccc(F)cc2)cc1,-6.33%
18,CC1(C(=O)Nc2ccc3c(c2)OCCO3)CCN1C(=O)Cc1cc(F)ccc1F (stereo not drawn),-9.9%
19,CCOC(=O)C1CCCN(C(=O)Cn2ncc3c(=O)oc4ccc(C)cc4c32)C1 (stereo not drawn),-3.84%
20,O=C(NC(CC(=O)N1CCN(c2ccccc2)CC1)c1ccccc1)c1ccccc1Cl (stereo not drawn),11.4%

row,Compound,inhibition
1,CCOC(=O)N1CCN(C(=O)COc2ccc(Br)cc2)CC1,89% (active)
2,Cc1ccccc1C(CC(=O)c1cccs1)C(C#N)C#N (stereo not drawn),-15.3%
3,CC(=O)Nc1ccc(N2C(=O)CCC2=O)cc1C,4.9%
4,CCOC(=O)C1CCN(C(=O)COc2cccc3ccccc23)CC1,6.68%
5,CN(C)C(=O)c1cccc(-c2cnc3sc(NCc4ccc5c(c4)OCO5)nn23)c1,-1.54%
6,Cc1cc(C(=O)N2CCN(c3ccccn3)CC2)c(C)o1,-3.6%
7,CSCCC(C(=O)NC1=NCCS1)N1C(=O)c2ccccc2C1=O (stereo not drawn),1.85%
8,CCCCC(=O)N(C)c1c(CC)nc2c(OCc3ccc(Cl)cc3Cl)cccn12,42.4% (active)
9,Cc1cccc2cc3c(N)c(C(=O)N4CCCc5ccccc54)sc3nc12,76.1% (active)
10,COc1ccc([C@H]2CC(=O)C=C(c3ccc(CO)cc3)C2)cc1,29.6%
11,CCOC(=O)[C@]12CCCC=C1N(CCC1=CCCCC1)C(=O)[C@H](CC(=O)N1CCCCC1)C2,8.47%
12,ONC(=Nc1ccc(Cl)cc1)c1ccccc1Cl,-0.13%
13,CCN1CCN(c2ccc([N+](=O)[O-])cc2C(=O)c2ccc(Cl)cc2)CC1,8.05%
14,C=CCN(Cc1nc(-c2cc(OC)c3c(c2)OCO3)oc1C)C1CCS(=O)(=O)C1 (stereo not drawn),-4.13%
15,CCOC(=O)N1CCN(C(=O)C[C@@H]2C[C@@]3(C(=O)OC)CC(C)(C)CC=C3N(Cc3ccco3)C2=O)CC1,3.44%
16,COc1ccc([C@H]2CC(=O)C=C(c3ccc(OC(F)(F)F)cc3)C2)cc1OC,31%
17,CC(=O)NCCc1ccc(S(=O)(=O)N(C)C2CCS(=O)(=O)C2)cc1 (stereo not drawn),-2.21%
18,Cc1c(Br)c([N+](=O)[O-])nn1CC(=O)N1CCN(Cc2ccccc2)CC1,-9.97%
